Source: PubChem (National Center for Advancing Translational Sciences (NCATS))
A selection: hits, their analogues and other compounds. The true share with any hit is near 2.8%.
Mito fusion act: inhibitors of mitochondrial division or activators of mitochondrial fusion; S. cerevisiae fusion-defective mutant growth rescue, CellTiterGlo 48 h; Potency, µM (highest dose often 46.1 µM), inactives show at the top dose growth rescue (activation), actives largely listed as activators; hit rate 0.23% among 320,000; AID 485298; also: % of control where 0% means no effect; nearly all actives have a fitted effect of over 45% in size
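Growth-rescue viability read-out: after 48 h at the non-permissive 37C in glycerol/ethanol YPEG, yeast mitochondrial fusion mutants are measured by CellTiterGlo luminescence; compounds (23 nl pinned per well) restoring growth score as division inhibitors or fusion activators.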
GLP1R ag: GLP-1 receptor (human) agonism | P43220 | hit rate 0.007% among 380,000 | Potency, µM (doses to about 45.6 µM), without a hit: at the highest dose activation, hits mostly activators | HEK293 GLP-1R CRE-luciferase, luminescence, 4-6 h; cells express a hypersensitive GLP-1R form; also: % of control where 0% means no effect
Target sequence (P43220 whole entry, looked up): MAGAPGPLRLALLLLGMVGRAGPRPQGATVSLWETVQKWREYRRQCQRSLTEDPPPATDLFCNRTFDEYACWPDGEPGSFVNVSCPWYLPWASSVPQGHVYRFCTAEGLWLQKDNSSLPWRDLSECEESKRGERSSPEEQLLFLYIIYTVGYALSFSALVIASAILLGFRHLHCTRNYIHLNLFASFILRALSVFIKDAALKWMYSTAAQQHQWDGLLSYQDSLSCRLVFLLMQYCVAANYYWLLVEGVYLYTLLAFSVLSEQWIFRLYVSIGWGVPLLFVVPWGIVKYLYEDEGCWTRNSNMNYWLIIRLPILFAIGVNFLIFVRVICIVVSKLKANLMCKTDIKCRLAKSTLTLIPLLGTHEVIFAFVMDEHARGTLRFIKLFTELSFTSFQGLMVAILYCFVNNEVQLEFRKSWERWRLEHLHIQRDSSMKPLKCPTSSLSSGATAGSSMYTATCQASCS
BRCA1 expr act: BRCA1 expression activation | AID 624202 | MCF7-BRCA1-FFLuc reporter, luminescence, 48 h; response scale: scaled: vehicle 0%, 10 µM genistein 100% | Potency, µM (top dose mostly 46.1 µM), inactives show at the highest dose activation, usual class: activators | hit rate 1.1% among 380,000; also: nearly all actives have a fitted effect of over 80% in size
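Compounds are tested at multiple concentrations on MCF7 BRCA1-luciferase reporter cells seeded at 2000 per well; after 48 h, a single luminescence end-point is taken and curves fitted to the normalized data.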
GLP-1R inv ag: acts as inverse agonist at human GLP-1 receptor | Potency, µM (titrated, usually from 38.3 µM), for inactives: top-dose activity change, negative = inhibition, usual class: inhibitors | HEK293 GLP-1R CRE-luciferase, luminescence, 24 h; GLP-1R form is constitutively active | hit rate 1.6% among 410,000 | P43220; also: % is scaled to controls: 0 for no effect and ±100 for the full control effect; nearly all actives have a fitted effect of over 55% in size
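Luminescence readout: a drop in cAMP-driven luciferase signal flags inverse agonism at a constitutively active GLP-1R stably expressed in HEK293. Compound exposure lasted 24 hr at 37 deg C, 5% CO2.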
HEK293 tox: cytotoxic in the GLP-1 receptor inverse agonist counter-screen; HEK293 cAMP-luciferase reporter cells, luminescence, 24 h; Potency, µM (series often up to 38.3 µM), for the others: at the highest dose activity change, negative = inhibition, usual class: inhibitors; hit rate 0.13% among 410,000;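 also: loss of luciferase light is scored as toxicity; % is scaled to controls: 0 for no effect and ±100 for the full control effect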
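A 23 nL compound transfer followed 12 hours of cell culture at 37 deg C; exposure then lasted 24 hr. Luciferase assay detection reagent was dispensed and plates read for luminescence after a 12 min room-temperature wait.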
The depositor's hits bear a star; ? = inconclusive; . = not tested or not shown; [ ] = remark or other dose. Calls follow the shape of the dose curve; as a rule, active = well fitted curve in the direction sought with a large enough effect; inconclusive = small, poorly fitted or top-dose-only effect, or another doubt; inactive = no such curve, though single readings can be large; an effect the other way counts as inactive or inconclusive. Potency is read from the fitted curve at half-maximal effect.

SMILES	Mito fusion act	GLP1R ag	BRCA1 expr act	GLP-1R inv ag	HEK293 tox
COc1cc(/C=N/NC(=O)c2cc3ccccc3cc2O)ccc1OCCN1CCCCC1	0%	-1%	-26%	6%	-13%
CC(=O)c1cccc(NC(=O)c2cc(-c3cccs3)on2)c1	3%	13%	10µM*	10%	-12%
CC1(C)CC(NC(=O)c2cccc([N+](=O)[O-])c2)CC(C)(C)N1	1%	-1%	3%	-9%	8%
CC(=O)C[C@H](O)CC(=O)[C@H]1OC(=O)[C@H](C)CCCCc2ccccc21	.	-3%	49%	-9%	1%
COc1cccc(CNCc2ccc(OC)cc2OC)c1	-4%	6%	-28%	-9%	-17%
COc1ccc(NC(=O)CN(Cc2ccccc2)S(=O)(=O)c2ccc3nc(C)sc3c2)cc1	.	.	.	-21%	1%
Cc1cccc(NNC(N)=S)c1	0%	-1%	-6%	-1%	-1%
Cc1ccc2nc(-c3ccccn3)oc2c1	-8%	-16%	?	?	31%
N=c1oc2ccccc2cc1C(=O)NC1CCCCCC1	-1%	-4%	4.5µM*	-2%	8%
CCCCNC(=O)CCC(=O)Nc1ccc2nc(N3CCCCC3)cc(C)c2c1	1%	14%	80%	?	14%
C=C(C)CNC(=O)c1ccc2nc(Cc3ccc(OC)cc3)oc2c1	0%	2%	10µM*	7%	1%
CN(C)c1ncnc2c1ncn2[C@H]1CN(Cc2ccco2)C[C@@H](CO)O1	.	1%	17%	19%	-12%
Cc1cc(C)cc(NC(=O)C(=S)NCc2ccccc2)c1	4%	-3%	-14%	11µM*	1%
CC(C)C[C@@H](CN1CCC[C@@H]1CN1C(=S)NC[C@@H]1Cc1ccccc1)N1C[C@H](Cc2ccc(O)cc2)N(CC2CCCCC2)C1=S	.	0%	14%	29%	1%
Cc1ccc(NC(=S)NC(=O)C2CC2)c(C)c1	-18%	-3%	11µM*	?	?
Cc1c(C(=O)N2CCCC2)oc2ccc(Br)cc12	-2%	5%	6.3µM*	-7%	-30%
O=C(CN1N=C(C(F)(F)F)CC1(O)c1ccc([N+](=O)[O-])cc1)c1ccccc1 (centres undefined)	16µM*	-2%	-1%	?	4%
NC(=S)N=Nc1c(O)n(CCCl)c2ccc(Cl)cc12	4%	26%	-56%	?	1.3µM*
CCOc1ccc(Nc2nc(-c3cccnc3)cs2)cc1	-2%	-13%	29%	-19%	-6%
Cc1cc(C)cc(CN2CCC(Oc3ccc(C(=O)N4CCCC4)cc3)CC2)c1	-1%	1%	0%	10µM*	-30%
Cc1cccc(-n2ncc3c(N4CCCCCC4)ncnc32)c1	.	.	.	-14%	1%
COc1ccc(-c2csc(C(O)c3ccccc3)n2)cc1 (centres undefined)	.	17%	?	-29%	-5%
Cc1ccc(C(=O)c2cn(Cc3cccc(F)c3)c3nc(C)ccc3c2=O)cc1	.	-1%	-20%	?	4%
COc1ccc(-c2csc(C(O)c3ccccc3)n2)cn1 (centres undefined)	.	-7%	11µM*	4%	4%
COc1ccccc1C(=O)Nc1cc(Cl)ccc1O	2%	-16%	-26%	1%	5%
SMILES	Mito fusion act	GLP1R ag	BRCA1 expr act	GLP-1R inv ag	HEK293 tox
Cc1cccc(NC(=O)c2sc3nc(C)nc(N4CCOCC4)c3c2C)c1	.	27%	38%	7%	2%
Cc1cccc(-c2noc(CCC(=O)Nc3ccc(C(N)=O)cc3)n2)c1	-3%	1%	-3%	4%	2%
CC(C)CC(C(=O)Nc1oc(-c2ccccc2)c(-c2ccccc2)c1C#N)N1C(=O)c2ccccc2C1=O (centres undefined)	-5%	-8%	0%	10µM*	-25%
CCCN1Cc2cccc(C(=O)NCCc3ccccc3)c2C1=O	-4%	24%	-21%	-18%	-4%
CN(C)CCCNc1nc2sc3c(c2c(=O)n1CCc1ccccc1)CCCCC3	1%	6%	-88%	3.2µM*	?
OC(c1ccccc1)(c1nc(-c2cccc(C(F)(F)F)c2)cs1)C(F)(F)F (centres undefined)	.	-3%	-30%	?	?
O/N=C(/CCc1ccccc1)c1ccc2c(c1)OCCO2	28%	18%	2.8µM*	?	-5%
COc1ccccc1OCCn1c(=O)sc2ccccc21	13%	-1%	15%	0%	0%
Nc1ccccc1C#Cc1ccc2[nH]ccc2c1	.	4%	10µM*	-6%	2%
CCOC(=O)C1CCN(C(=O)CCc2ccc(S(=O)(=O)NC(C)C)cc2)CC1	0%	1%	-10%	1%	-14%
CCOC(=O)C1=C(CNCCc2ccc(Cl)cc2)NC(=O)NC1c1ccc2c(c1)OCO2 (centres undefined)	25%	4%	-52%	6.3µM*	-22%
COCCCNC(=O)CSc1ccsc1[N+](=O)[O-]	-1%	-3%	-8%	2%	-10%
COc1ccc(CCC(C)NCCc2ccc(Cl)cc2Cl)cc1 (centres undefined)	-9%	-2%	-80%	10µM*	?
O=c1[nH]ncc(N2CCN(C(c3ccccc3)c3ccccc3)CC2)c1Cl	?	-1%	-15%	13µM*	8%
CCN(CC)CCCNC(=O)CCC(=O)Nc1ccc2nc(N3CCC(C)CC3)cc(C)c2c1	-7%	11%	-4%	7.1µM*	16%
O=C(CCS(=O)(=O)Cc1ccccc1)Nc1nnc(C(F)(F)F)s1	-16%	3%	-80%	?	-28%
O=C(c1cc(COc2ccc(F)cc2Cl)on1)N1CCSCC1	-2%	17%	6.3µM*	?	0%
Cc1ccc(NC(=O)Cn2cc3c(n2)CCC(C)C3)cc1C (centres undefined)	.	.	.	-24%	-7%
Cc1ccc2c(c1)nnn2C1CCN(S(=O)(=O)c2ccc(C(=O)O)cc2)CC1	-1%	0%	-6%	30%	16%
CCOC(=O)c1cc(-c2ccccc2)sc1NC(=O)c1ccc(OC)cc1	3%	-8%	-20%	-1%	8%
CCOc1ccc(NS(=O)(=O)c2cc(NC(=O)c3cccc(C)c3)ccc2Cl)cc1	22µM*	3%	-65%	?	-25%
